# Screening data as filed in PubChem BioAssay.
# MCF10A rereplic – DNA re-replication induction in MCF 10a cells; MCF 10A DNA re-replication, Hoechst nuclear intensity, 48 h; Potency, µM (doses to about 46.1 µM), most hits filed as activators; 350,000 tested, 2.9% active; AID 624296; also: nearly all actives have a fitted effect of over 50% in size
# HT1080-NT tox – kills 2HG-producing HT-1080-NT fibrosarcoma cells; HT-1080-NT fibrosarcoma viability, CellTiter-Glo ATP luminescence, 48 h; Potency, µM (titrated, usually from 46.1 µM), hits mostly cytotoxic; 360,000 tested, 1.6% active; AID 686970;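 also: NT is the 2HG producing partner of a matched IDH1 knockdown line; nearly all actives have a fitted effect of over 55% in size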
#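 HT-1080-NT fibrosarcoma cells (2HG-overproducing), 750 cells/well in RPMI with 5% FBS, dosed after 2 h and incubated 48 h at 37C. CellTiter-Glo luminescence normalized to DMSO and no-cell wells; concentration-response curves fitted and classed.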
# KB-V1 cytotox – kills drug-selected multidrug resistant KB-V1 cells; 400,000 tested, 3.4% active; KB-V1 MDR cells viability, CellTiter-Glo, 72 h; Potency, µM (titrated, usually from 46.1 µM), most hits filed as cytotoxic; also: nearly all actives have a fitted effect of over 60% in size
#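 Compound-treated KB-V1 multidrug-resistant cells, 72 h, 37 degrees C; viability by CellTiter-Glo. Fitted qHTS curves give the values.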
# KB-3-1 tox – KB-3-1 parental cell cytotoxicity. 400,000 tested, 1.4% active. Potency, µM (doses to about 46.1 µM), most hits filed as cytotoxic. KB-3-1 viability, CellTiter-Glo ATP luminescence, 72 h; also: nearly all actives have a fitted effect of over 60% in size
#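 Parental KB-3-1 viability, qHTS format: 72 h compound exposure, 37 °C; CellTiter-Glo; media-only wells and DMSO plates as controls; concentration-effect fits on corrected data.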
# SW480 rerep – DNA re-replication induction in SW480 cells; SW480 DNA re-replication, Hoechst DNA content imaging, 48 h; Potency, µM (series often up to 46.1 µM), most hits filed as activators; 340,000 tested, 1.8% active; also: nearly all actives have a fitted effect of over 55% in size
#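 Per well, 250 cells were exposed to pinned compound for 48 hr. Nuclear DNA was visualised with Hoechst (40 min, 37 C) and total object intensity recorded by fluorescence scanning.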
# HT1080 IDH1KD tx – kills HT-1080 cells with IDH1 knockdown. HT-1080 IDH1 knockdown viability, ATP luminescence, 48 h. 360,000 tested, 2% active. Potency, µM (top dose mostly 46.1 µM), hits mostly cytotoxic. AID 686971
#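 CellTiter-Glo luminescence after 48 h compound exposure at 37 degrees C of IDH1-knockdown HT-1080 cells in 5% FBS RPMI. %Activity scaled between DMSO wells and cell-free media wells, with curves fitted and assigned curve classes.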
# A number is an active result; i = inactive; ? = inconclusive; nt = no result given; [ ] = remark or other dose. Only some compounds are listed: those with a hit (about 8% of all), similar ones and a draw of the others. Calls follow the shape of the dose curve; as a rule, active = well fitted curve in the direction sought with a large enough effect; inconclusive = small, poorly fitted or top-dose-only effect, or another doubt; inactive = no such curve, though single readings can be large; an effect the other way counts as inactive or inconclusive.
SMILES,MCF10A rereplic,HT1080-NT tox,KB-V1 cytotox,KB-3-1 tox,SW480 rerep,HT1080 IDH1KD tx
Nc1c(C(=O)OCC2CCCO2)c2nc3ccccc3nc2n1-c1ccc2c(c1)OCCO2 (stereo unspecified),?,i,i,i,i,i
Cn1c(SCC(=O)Nc2nc3ccccc3s2)nnc1-c1ccccc1,i,i,i,i,i,i
COC(=O)CCN1CCC2CC1c1cc(-c3cccc(C)c3)ccc12 (stereo unspecified),i,i,i,i,i,i
CN(C)c1ccc(-c2ccnc3c2CC(C)(C(=O)Nc2cccc(OC(F)(F)F)c2)O3)cc1 (stereo unspecified),nt,i,i,i,nt,i
CCOc1cc2[nH]c(=O)n(CCC(=O)NCCc3ccc(OC)c(OC)c3)c(=O)c2cc1OCC,i,29.1µM,i,i,i,?
Cn1nnnc1SCCNCc1ccc(OCc2ccccc2Cl)cc1,nt,nt,?,23µM,nt,nt
COC(=O)C1CCN(C(=O)c2ccc(Cl)c(S(=O)(=O)NCc3cccnc3)c2)CC1,i,i,i,i,i,i
Cc1ccccc1Nc1ccc(S(=O)(=O)N2CCOCC2)cc1[N+](=O)[O-],?,i,?,i,i,i
Cn1c(=O)n(C)c2cc(S(=O)(=O)Nc3ccccc3)ccc21,i,i,i,i,i,i
Cc1cc(C)c2sc(N(CCCN(C)C)C(=O)c3ccc(S(=O)(=O)N(C)Cc4ccccc4)cc3)nc2c1,?,i,21µM,?,?,i
CC1=C(CC(=O)c2ccccc2)C(=O)c2ccccc2C1=O,?,?,10µM,?,?,?
CN(C)N1C(=O)C2C3C=CC(O3)C2C1=O (stereo unspecified),i,i,i,i,i,i
Cn1cccc1/C=C1\SC(=Nc2ccccc2)NC1=O,?,?,2.59µM,2.31µM,?,5.17µM
CCCCNC(=O)c1[nH]c2ccccc2c1Sc1ccc(C)cc1,nt,nt,i,i,nt,nt
COc1ccccc1-n1ccnc1SCC(=O)NCc1ccco1,i,i,?,i,i,i
Cn1cc(Br)c(C(=O)NN2C(=O)C3C(C2=O)C2C=CC3C23CC3)n1 (stereo unspecified),0.731µM,i,i,i,i,i
Nc1ncnc2c1ncn2[C@@H]1O[C@H](COP(=O)(O)O)[C@@H](O)[C@H]1O,i,?,?,i,?,?
Oc1cccc(C(O)CNCc2ccc(-c3ccccc3)cc2)c1 (stereo unspecified),16µM,16µM,?,?,?,21µM
COC(=O)CC1(C(=O)OC)Oc2ccc(Br)cc2C(=O)N1c1ccc(Br)cc1Cl (stereo unspecified),?,15µM,18µM,?,?,15µM
COc1ccccc1NC(=O)COC(=O)c1ccccc1OCC(=O)Nc1ccc(SC(F)F)cc1,i,i,13µM,i,i,?
CCOC(=O)c1c(C)n(-c2ccc(C)cc2)c2ccc(OCC(O)CN3CCN(C)CC3)cc12 (stereo unspecified),?,20.6µM,i,?,i,18.4µM
CC(=O)c1cc(C#N)c(SCCC(C)C)nc1C,i,i,i,i,i,i
CCCNC(=O)c1ccccc1NC(=O)COc1ccc(OC)cc1,i,i,4.61µM,i,i,i
COc1ccccc1NC(=O)Cc1csc(NC(=S)Nc2ccc(C)cc2)n1,?,6.3µM,10µM,?,21µM,7.1µM
COC(=O)COc1nc(C)c(Br)c(OC)n1,i,i,i,i,i,i
COCC1CCN(C(=O)c2cc(COc3ccc4ncccc4c3)on2)CC1,i,i,7.3µM,?,i,i
CN(C)CC1CCCCC1C1(O)c2ccccc2CSc2sccc21 (stereo unspecified),i,17.8µM,i,i,?,17.8µM
CCOC(=O)c1ccc(NC(=O)c2ccc(CN3CCOCC3)cc2)cc1,i,i,i,i,i,?
CC(C)(C)n1nc2c(c1NC(=O)c1ccc(Br)cc1)CS(=O)C2 (stereo unspecified),i,i,i,i,i,i
